Where a name gives a salt, the structure may show the parent alone.
How the values were obtained:
Conditions in all cases: compound concentration in added solution (µM; 5 µl added to 20 µl cells): 10; 18 h
A431 [1] = assay: LBPA endosome anti-LBPA integrated intensity (sum per cell), Z-score; higher = more LBPA staining
Method in brief: (§1)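 Reported values are Z-scores from AcuityXpress normalisation of per-cell integrated LBPA or filipin staining. HeLa MZ or A431 cells (3,500/well in 20 µl) were seeded onto 5 µl of 10 µM compound solution in duplicate 384-well plates, incubated 18 h, fixed in 4% PFA, stained and imaged at 20×. MetaXpress segmentation measured the intensity over the whole cell or within LBPA endosomes.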

HeLa MZ [2] = assay: as above
Method in brief: as §1

A431 [3] = assay: whole-cell filipin (free cholesterol) integrated intensity, Z-score; higher = more cholesterol staining
Method in brief: as §1

HeLa MZ [4] = assay: as above
Method in brief: as §1

A431 [5] = assay: filipin (cholesterol) integrated intensity within LBPA endosomes, Z-score; higher = more cholesterol in LBPA endosomes
Method in brief: as §1

HeLa MZ [6] = assay: as above
Method in brief: as §1

| Structure (SMILES) | LBPA endosome anti-LBPA integrated intensity (z-score) (A431 [1]) | LBPA endosome anti-LBPA integrated intensity (z-score) (HeLa MZ [2]) | whole-cell filipin (z-score) (A431 [3]) | whole-cell filipin (z-score) (HeLa MZ [4]) | filipin (z-score) (A431 [5]) | filipin (z-score) (HeLa MZ [6]) |
| --- | --- | --- | --- | --- | --- | --- |
| O=C(O)Cc1ccc(-c2ccccc2)cc1 [Felbinac] | -0.537 | -0.83 | -0.402 | -0.285 | -0.525 | -0.491 |
| O=C(O)c1cccnc1Nc1cccc(C(F)(F)F)c1 [Niflumic acid] | -0.414 | -0.666 | -0.705 | -0.278 | -0.444 | -0.519 |
| CC(C)(C)NC[C@H](O)COc1ccccc1C1CCCC1 [Penbutolol sulfate] | 1.31 | 0.815 | 1.46 | 0.313 | 1.3 | 0.914 |
| Cc1cc(C(=O)NNCc2ccccc2)no1 [Isocarboxazid] | -0.549 | -1.31 | -0.396 | -0.63 | -0.553 | -0.513 |
| CCCCc1nc(Cl)c(CO)n1Cc1ccc(-c2ccccc2-c2nnn[nH]2)cc1 [Losartan] | -0.107 | -0.132 | 0.421 | -0.132 | -0.313 | -0.537 |
| CC(C)[N+](C)(CCOC(=O)C1c2ccccc2Oc2ccccc21)C(C)C [Propantheline bromide] | -0.352 | 0.315 | -0.217 | 0.064 | -0.366 | -0.177 |
| COc1ccc(CC(C)NCC(O)c2ccc(O)c(NC=O)c2)cc1 (stereo unspecified) [Formoterol fumarate] | -0.505 | -1.42 | 0.171 | -0.609 | -0.478 | -0.313 |
| CCN(CC)CCOC(=O)C(c1ccccc1)C1CCCCC1 (stereo unspecified) [Drofenine hydrochloride] | 1.02 | 2.6 | 1.05 | 0.772 | 1.02 | 1.12 |
| COc1ccc(NS(=O)(=O)c2ccc(N)cc2)nn1 [Sulfamethoxypyridazine] | -0.55 | -1.31 | -0.449 | -0.237 | -0.455 | -0.522 |
| Clc1cccc(Cl)c1NC1=NCCN1 [Clonidine hydrochloride] | -0.318 | -0.0581 | -0.585 | -0.0901 | -0.436 | -0.268 |
| Cn1c([N+](=O)[O-])cnc1COC(N)=O [Ronidazole] | -0.617 | -0.899 | -0.075 | -0.4 | -0.579 | -0.485 |
